The values below come from PubChem BioAssay.

Calls of active or inactive are those of the source.

Test [1] can be described thus: E. coli DRC41 culture turbidity changes, primary screen, E. coli filamentation inducer project, strain DRC41, OD650, 48 h (AID 1152).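 Note: E. coli MC1000 strain DRC41 lacking acrAB efflux pump and sulA.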 The following applies: E. coli DRC41 (acrAB sulA), higher = more signal, called active from +8 up or from −8 down.
Test [2] in a line: small-molecule binders of probe aLefty1, primary screen, biochemical, small-molecule microarray, 635/667 nm fluorescence (AID 1153).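 Note: score merges spot fluorescence with signal-to-noise ratio from the scanned slide images.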 Conditions: higher = more signal.
Test [3] in a line: PSAC antagonists in infected red cells, primary screen, cell-based, P. falciparum Indochina, OD700, 1 h (AID 1154). The following applies: P. falciparum Indochina infected RBC osmotic lysis, higher = more signal, called active from +8 up or from −8 down.
Test [4] in a line: PSAC antagonists in infected red cells, primary screen, cell-based, P. falciparum Indochina, OD700, 2 h (AID 1155).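 Note: lysis reports solute entry through the parasite surface anion channel PSAC; channel blockers reduce lysis of infected cells.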 The following applies: P. falciparum Indochina infected erythrocytes, osmotic lysis OD700; higher = more signal, called active from +8 up or from −8 down.
Test [5] can be described thus: osmotic lysis modulators in infected erythrocytes, primary screen, PSAC antagonist project, cell-based, P. falciparum Indochina, OD700, 3 h (AID 1156). The following applies: higher = more signal, called active from +8 up or from −8 down.
Test [6] can be described thus: PSAC antagonists in infected red cells, primary screen, cell-based, P. falciparum Indochina, OD700, 18 h (AID 1157). Conditions: P. falciparum Indochina infected erythrocytes, osmotic lysis OD700, 18 h; higher = more signal, called active from +8 up or from −8 down.
The nature of test [7]: modulators of S6 phosphorylation in cells, primary screen, cell-based, A549, cytoblot, luminescence, serum-stimulated (AID 1158).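 Note: serum-stimulated A549 lung adenocarcinoma cells; signal is phosphorylated S6 detected by cytoblot immunostaining with HRP secondary.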 Conditions: A549 phospho-S6 cytoblot, 5 h, higher = more signal.
Test [8] addresses NADPH oxidase 2 (Homo sapiens) (UniProt P04839). The experiment in a line: NOX2-dependent H2O2 signal modulators, primary screen, NOX inhibitor project, cell-based, HEK293-NOX2, PMA-stimulated, Amplex Red fluorescence (AID 1159). Note: test concentration not given here. Conditions: 45 min, higher = more signal, called active from +8 up or from −8 down.
The target in test [9] is NADPH oxidase 4 (Homo sapiens) (UniProt Q9NPH5). The experiment in a line: NOX4-dependent H2O2 signal modulators, primary screen, NOX inhibitor project, cell-based, HEK293-NOX4, tetracycline-induced, Amplex Red fluorescence (AID 1160). The following applies: 45 min, higher = more signal, called active from +8 up or from −8 down.
The target of test [10] is NADPH oxidase 5 (Homo sapiens) (UniProt Q96PH1). The experiment in a line: NOX5-dependent H2O2 signal modulators, primary screen, NOX inhibitor project, cell-based, HEK293-NOX5, Amplex Red fluorescence (AID 1161). Conditions: HEK293-NOX5, ionomycin, 45 min, higher = more signal.
A short description of test [11]: A549 cell viability effects, profiling panel, calcein-AM fluorescence, 48 h, basal (AID 1162). Note: test concentration not given here. Conditions: higher = more signal.
The nature of test [12]: adipocyte viability effects, profiling panel, cell-based, 3T3-L1 adipocytes, calcein-AM fluorescence, 48 h, basal (AID 1163). Note: test concentration not given here. The following applies: 3T3-L1 adipocytes viability, higher = more signal.
The nature of test [13]: HepG2 cell viability effects, profiling panel, calcein-AM fluorescence, 48 h, basal (AID 1164). Note: test concentration not given here. The following applies: higher = more signal.
Test [14] is described as follows: MM1S cell viability effects, profiling panel, calcein-AM fluorescence, 48 h, basal (AID 1165).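 Note: viability of MM1S multiple myeloma cells under basal unstimulated conditions; test concentration not given here.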 Conditions: higher = more signal.
Test [15] in a line: basal RPMI8226 viability, no added stimulus, profiling panel, cell-based, calcein-AM fluorescence, 48 h, PK04 Diversity Set (AID 1166).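 Note: cells grown under basal conditions without added stimulus; test concentration not given here.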 The following applies: RPMI8226 myeloma viability, higher = more signal.
Test [16] can be described thus: basal HepG2 mitochondrial membrane potential changes, profiling panel, cell-based, JC-1 fluorescence, 24 h, 100 nL compound (AID 1167). Note: test concentration not given here. The following applies: higher = more signal.
Test [17] is described as follows: basal 3T3-L1 adipocyte mitochondrial potential changes, profiling panel, cell-based, JC-1 fluorescence, 3T3-L1 adipocytes, 24 h, 100 nL compound (AID 1168). Note: test concentration not given here. Conditions: JC-1 mitochondrial fluorescence, higher = more signal, called active from +8 up or from −8 down.
Test [18] can be described thus: basal RPMI8226 mitochondrial membrane potential changes, profiling panel, cell-based, JC-1 fluorescence, 24 h, 100 nL compound (AID 1169). Note: test concentration not given here. Conditions: RPMI8226 myeloma, JC-1 mitochondrial potential fluorescence, higher = more signal.
Test [19] is described as follows: basal MM1S mitochondrial membrane potential changes, profiling panel, cell-based, JC-1 fluorescence, 24 h, 100 nL compound (AID 1170). Note: test concentration not given here. The following applies: higher = more signal.
Test [20] can be described thus: A549 lung cancer cell viability effects, profiling panel, resazurin fluorescence, 24 h, PK04 Diversity Set (AID 1171). Note: test concentration not given here. Conditions: higher = more signal, called active from +8 up or from −8 down. For orientation: Resazurin is reduced to fluorescent resorufin, in cell work by metabolically active cells.

Chain of NADPH oxidase 4 (Homo sapiens) (Q9NPH5 whole entry, looked up): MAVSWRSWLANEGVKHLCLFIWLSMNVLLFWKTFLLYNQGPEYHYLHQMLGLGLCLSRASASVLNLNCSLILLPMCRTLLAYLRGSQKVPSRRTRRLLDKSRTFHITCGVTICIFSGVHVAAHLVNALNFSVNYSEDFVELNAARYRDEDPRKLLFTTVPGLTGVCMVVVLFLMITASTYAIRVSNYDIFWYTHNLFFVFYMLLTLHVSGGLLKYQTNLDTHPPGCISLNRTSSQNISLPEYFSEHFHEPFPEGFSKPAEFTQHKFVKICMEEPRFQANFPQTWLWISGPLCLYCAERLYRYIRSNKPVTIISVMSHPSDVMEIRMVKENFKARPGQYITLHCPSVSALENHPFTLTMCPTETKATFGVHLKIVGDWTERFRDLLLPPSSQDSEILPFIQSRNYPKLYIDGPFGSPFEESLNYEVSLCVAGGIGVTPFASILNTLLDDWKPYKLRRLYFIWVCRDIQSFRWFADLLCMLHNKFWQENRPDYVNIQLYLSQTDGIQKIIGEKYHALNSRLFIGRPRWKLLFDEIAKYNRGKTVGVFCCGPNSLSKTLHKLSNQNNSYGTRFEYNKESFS
Chain of NADPH oxidase 5 (Homo sapiens) (Q96PH1 whole entry, looked up): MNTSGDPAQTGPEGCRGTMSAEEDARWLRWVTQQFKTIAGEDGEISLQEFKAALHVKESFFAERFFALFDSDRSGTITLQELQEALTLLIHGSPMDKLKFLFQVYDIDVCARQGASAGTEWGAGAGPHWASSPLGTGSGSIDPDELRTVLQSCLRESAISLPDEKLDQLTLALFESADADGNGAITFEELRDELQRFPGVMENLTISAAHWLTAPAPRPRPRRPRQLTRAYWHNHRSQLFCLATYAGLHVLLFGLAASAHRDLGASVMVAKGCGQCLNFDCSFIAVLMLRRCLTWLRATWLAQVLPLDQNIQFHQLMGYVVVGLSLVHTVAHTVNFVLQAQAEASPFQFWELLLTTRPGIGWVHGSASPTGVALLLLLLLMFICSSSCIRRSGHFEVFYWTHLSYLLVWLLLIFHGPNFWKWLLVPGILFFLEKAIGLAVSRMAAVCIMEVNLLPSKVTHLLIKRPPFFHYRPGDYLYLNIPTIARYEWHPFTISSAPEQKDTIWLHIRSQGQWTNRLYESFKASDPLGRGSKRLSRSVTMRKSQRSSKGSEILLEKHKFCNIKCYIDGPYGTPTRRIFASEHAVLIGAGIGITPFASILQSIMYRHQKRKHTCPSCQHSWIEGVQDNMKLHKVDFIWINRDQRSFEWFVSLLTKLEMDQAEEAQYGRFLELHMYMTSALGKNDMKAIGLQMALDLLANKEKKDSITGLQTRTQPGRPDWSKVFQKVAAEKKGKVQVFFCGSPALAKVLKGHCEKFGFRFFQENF
Chain of NADPH oxidase 2 (Homo sapiens) (P04839 whole entry, looked up): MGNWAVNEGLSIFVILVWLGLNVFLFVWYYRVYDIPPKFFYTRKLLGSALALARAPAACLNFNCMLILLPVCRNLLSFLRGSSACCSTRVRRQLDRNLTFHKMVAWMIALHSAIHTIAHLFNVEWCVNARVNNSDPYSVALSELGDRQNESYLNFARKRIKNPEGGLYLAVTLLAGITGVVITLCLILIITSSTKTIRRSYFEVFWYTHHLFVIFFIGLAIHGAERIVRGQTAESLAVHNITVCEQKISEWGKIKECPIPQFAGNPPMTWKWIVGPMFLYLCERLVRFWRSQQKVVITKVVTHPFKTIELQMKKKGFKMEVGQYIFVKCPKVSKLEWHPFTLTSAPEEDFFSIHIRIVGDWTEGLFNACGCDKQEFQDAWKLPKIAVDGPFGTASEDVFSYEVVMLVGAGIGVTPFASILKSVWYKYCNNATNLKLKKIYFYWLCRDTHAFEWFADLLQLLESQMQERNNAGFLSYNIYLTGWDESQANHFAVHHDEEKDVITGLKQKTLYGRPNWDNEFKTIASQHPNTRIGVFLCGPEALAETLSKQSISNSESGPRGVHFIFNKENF

`CON=C[C@@H](NS(=O)(=O)c1ccc(C)cc1)[C@H](C)C=CCC(=O)OC`: the z-score in test [1] is -1.47 (inactive); in test [3], 0.553 (inactive); in test [4], 0.849 (inactive); in test [5], -0.459 (inactive); in test [6] it was 0.539 (inactive); in test [7], 0.22. Also, the z-score in test [8] is -0.153 (inactive); in test [9], -0.345 (inactive); in test [10] it was -0.415; in [11], 1.19; in [12], -0.951; in [13], 0.244. In addition, the z-score was 0.561 in test [14]; 0.226 in test [15]; 0.271 in [16]; -0.95 (inactive) in test [17]; -0.0325 in [18]; 0.0264 in test [19]. In test [20], the z-score was -0.262 (inactive). Further, the composite z-score in test [2] is -0.0984.

Regarding `CCOC(=O)NN=C1C[C@@H](O)[C@@H](O)[C@@H]2[C@@H]3C(=O)N(c4ccc(F)cc4F)C(=O)[C@@H]3CC[C@@H]12`, the z-score in [1] was -0.588 (inactive); in [3], 1.73 (inactive); in test [4], 0.719 (inactive); in [5], 0.171 (inactive); in test [6], 0.0581 (inactive); in [7] it was -0.561. Moreover, the z-score in [8] was 0.992 (inactive); in [9] it was 0.605 (inactive); in [10] it was -0.407; in test [11] it was 0.187; in test [12], -0.384; in test [13], -1.12. Further, the z-score was 0.218 in test [14]; 0.617 in test [15]; 0.333 in test [16]; 0.076 (inactive) in test [17]; 0.285 in test [18]; -0.326 in test [19]. Moreover, the z-score in test [20] was 0.485 (inactive). In test [2], this compound displayed a composite z-score of 0.197.

Consider `CCOC(=O)[C@H](CC(C)C)NC(=O)CCC1CC(OC(=O)NCc2ccc3c(c2)OCO3)CC2(CCCC(COC(=O)NCC(c3ccccc3)c3ccccc3)O2)O1` (stereo not given in full), for which the z-score was 0.0056 (inactive) in [1]; 2.08 (inactive) in test [3]; 0.316 (inactive) in test [4]; -0.532 (inactive) in test [5]; -0.071 (inactive) in [6]; -0.438 in [7]. Moreover, the z-score in [8] was -0.312 (inactive); in test [9], 1.03 (inactive); in test [10] it was 0.698; in [11], -0.338; in test [12], -0.335; in test [13], -0.312. The z-score in [14] was -3.41; in test [15] it was 0.592; in test [16], -0.106; in [17], 0.604 (inactive); in [18], -0.828; in [19], 0.0369. For the same compound, the z-score in [20] is 0.577 (inactive). The same compound came in with a composite z-score in [2] of -0.106.

Regarding `CO[C@@H]1C=CCC(=O)N[C@@H](C)C(=O)OC[C@@H](OC)[C@H](C)CCCC(=O)OC[C@H]1C`, the z-score is 0.0058 (inactive) in test [1]; -1.15 (inactive) in [3]; -1.22 (inactive) in test [4]; -0.683 (inactive) in test [5]; -2.43 (inactive) in test [6]; -0.417 in test [7]. For the same compound, the z-score is 0.57 (inactive) in test [8]; 0.957 (inactive) in [9]; 0.645 in test [10]; 0.942 in test [11]; -0.226 in test [12]; -0.0306 in test [13]. Further, the z-score in [14] was 0.188; in [15] it was -0.0539; in test [16] it was -0.0819; in [17], 0.225 (inactive); in test [18], 0.236; in [19], -0.392. In addition, in test [20], the z-score was 0.471 (inactive). In [2], this compound registered a composite z-score of 0.0816.
